KB-V1 cytotox: kills drug-selected multidrug resistant KB-V1 cells; Potency, µM (highest dose often 46.1 µM), most hits filed as cytotoxic; AID 1347076; KB-V1 MDR cells viability, CellTiter-Glo, 72 h; actives 3.4% (n = 400,000); also: nearly all actives have a fitted effect of over 60% in size
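Cells of the MDR subline KB-V1 are plated, dosed with compound at multiple concentrations, and incubated 72 h at 37 degrees C; CellTiter-Glo is then added and luminescence read after 10 min.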
DT40 TDP1 no CPT: qHTS for Inhibitors of human tyrosyl-DNA phosphodiesterase 1 (TDP1): qHTS in cells in absence of CPT. DT40 Tdp1-/- hTDP1 cells, no CPT, ATP luminescence, 48 h. Potency, µM (doses to about 46.2 µM), inactives show top-dose activity change, negative = growth inhibition, usual class: inhibitors. actives 15% (n = 420,000). AID 686978, 2013; also: nearly all actives have a fitted effect of over 55% in size
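Seeded 400 DT40-hTDP1 cells/well (vehicle DMSO, no 20 nM CPT); pinned compounds; ≥48 hr at 37 °C; CellTiter-Glo luminescence as viability measure.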
HT1080 IDH1KD tx: HT-1080 IDH1 knockdown cell toxicity (counter line); HT-1080 IDH1 knockdown viability, ATP luminescence, 48 h; Potency, µM (highest dose often 46.1 µM), without a hit: top-dose activity, negative = toxicity, usual class: cytotoxic; actives 2% (n = 360,000); AID 686971;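 also: 0% = DMSO wells and -100% = cell-free medium wells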
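Assay cells: HT-1080 with IDH1 knockdown, 750 per well, RPMI/5% FBS. Exposure: 48 h at 37 °C following 2 h pre-incubation. Read: CellTiter-Glo luminescence; fitted concentration-response, curve class assigned.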
HT1080-NT tox: kills 2HG-producing HT-1080-NT fibrosarcoma cells | HT-1080-NT fibrosarcoma viability, CellTiter-Glo ATP luminescence, 48 h | Potency, µM (highest dose often 46.1 µM), inactives show top-dose activity, negative = less viability, hits mostly cytotoxic | actives 1.6% (n = 360,000) | AID 686970;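 also: NT is the 2HG producing partner of a matched IDH1 knockdown line; 0% = DMSO-treated cells and -100% = media-only wells without cells; nearly all actives have a fitted effect of over 55% in size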
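A 48-hour cytotoxicity screen used HT-1080-NT cells plated 2 hours before compound delivery. ATP-based CellTiter-Glo luminescence measured viability, normalized to DMSO and no-cell controls.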
DT40 TDP1 CPT: growth inhibition of DT40 Tdp1-/-;hTDP1 cells with camptothecin (screen for TDP1 inhibitors); Potency, µM (doses to about 46.2 µM), for the others: top-dose activity change, negative = growth inhibition, usual class: inhibitors; chicken DT40 Tdp1-/-;hTDP1 cells + 20 nM CPT, ATP luminescence, 48 h; actives 12% (n = 420,000); also: nearly all actives have a fitted effect of over 55% in size
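Chicken DT40 Tdp1-/- cells stably complemented with human TDP1 were seeded at 400 cells/well in medium containing 20 nM camptothecin, exposed to pin-transferred compounds, and grown at 37 °C for at least 48 hr. Viability was read as ATP luminescence.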
KB-3-1 tox: KB-3-1 parental cell cytotoxicity; KB-3-1 viability, CellTiter-Glo ATP luminescence, 72 h; Potency, µM (highest dose often 46.1 µM), actives largely listed as cytotoxic; actives 1.4% (n = 400,000); also: nearly all actives have a fitted effect of over 60% in size
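KB-3-1 parental drug-naive adenocarcinoma cells in DMEM/10% FBS, incubated 72 h at 37 C with pin-transferred compounds across a concentration series. Viability by CellTiter-Glo luminescence; concentration-response curves fitted after normalization.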
Starred values were filed as active, the others as inactive; i = inactive; ? = inconclusive; . = no result shown; ! = not confirmed by another sample; [ ] = dose if it differs, or a comment. Only some compounds are listed: those with a hit (about 19% of all), similar ones and a draw of the others. Calls follow the shape of the dose curve; as a rule, active = well fitted curve in the direction sought with a large enough effect; inconclusive = small, poorly fitted or top-dose-only effect, or another doubt; inactive = no such curve, though single readings can be large; an effect the other way counts as inactive or inconclusive. Unless noted, % is scaled to controls: 0 for no effect and ±100 for the full control effect; potency is read from the fitted curve at half-maximal effect.

SMILES	KB-V1 cytotox	DT40 TDP1 no CPT	HT1080 IDH1KD tx	HT1080-NT tox	DT40 TDP1 CPT	KB-3-1 tox
CCOc1ccc(/C(O)=C2/C(=O)C(=O)N(c3ncccn3)C2c2ccccc2)cc1 (configuration not stated)	i	-1.5%	-5.3%	-3.7%	?	i
Cc1nc2c(-c3ccccc3)c(C)nn2c(C)c1CCC(=O)Nc1ccccc1F	?	?	.	.	18.4µM*	i
CCc1ccc(OCCn2ccnc2)cc1	i	-3.3%	11.6%	22.5%	5.4%	i
COC(=O)C1CCN(C(=O)c2ccc3nc(-c4cccc(OC)c4)oc3c2)CC1	i	-28.2%	10.7%	9.5%	-25.2%	i
COc1ccc(NC(=O)C2(C)CCN2C2Cc3ccccc3C2)cc1OC (configuration not stated)	i	-89.4%	-13.6%	-0.6%	?	i
CC(C)N(Cc1nccn1C)C(=O)c1ccc2oc(Cc3ccccc3)nc2c1	i	?	-1.7%	-1.5%	20.6µM*	i
CCN(CC)CCCNC(=O)c1csc(Nc2cccc3ccccc23)n1	i	-25.3%	-11.1%	?	-11.9%	i
CCc1ccc(N(CC)C(=O)c2sc3nc4n(c(=O)c3c2C)CCCC4)cc1	i	20.6µM*	.	.	25.9µM*	i
Cc1ccccc1NC(=O)CNC(=O)N1CC(=O)Nc2ccccc21	i	4.9%	6.0%	-1.4%	2.6%	i
O=C(CN(CCc1c[nH]c2ccccc12)S(=O)(=O)c1ccccc1)N1CCCCCC1	i	?	.	.	?	i
Nc1nc2ncn(COCCO)c2c(=O)[nH]1	i	-4.0%	.	.	18.1%	i
Cc1ccc(NC(=O)c2c(C)oc3ccc(O)c(CN(C)Cc4ccccc4)c23)c(C)c1	.	14.6µM*	.	.	16.4µM*	.
NNC(=O)c1[nH]c2ccc([N+](=O)[O-])cc2c1-c1ccccc1	i	23.1µM*	3.66µM*	?	20.6µM*	?
COc1cc(C(=O)NCCCCc2ccccc2)cc(OC)c1OC	i	5.8µM*	0.4%	0.0%	?	i
COc1ccc2oc(C(=O)OCC(=O)N3CCN(c4ccccc4)CC3)c(C)c2c1	i	?	8.4%	8.0%	-19.8%	i
COc1ccc(C2Oc3cc(OC)cc(OC)c3CC2O)cc1 (configuration not stated)	.	16.4µM*	.	.	?	.
CC(C)NC[C@H](O)c1ccc(O)c(O)c1	?	8.41µM*!	5.2%	7.8%	4.73µM*!	i
O=C(N[C@H](CO)Cc1ccccc1)[C@H]1O[C@@H](n2ccc(=O)[nH]c2=O)[C@H](O)[C@@H]1O	i	0.6%	2.7%	23.0%	-4.6%	i
CCOC1=C2CN(S(=O)(=O)c3ccc(C)cc3)CC[C@@H]2N(S(=O)(=O)c2ccc(C)cc2)[C@H](c2ccccc2)C1	i	-21.5%	26.0%	?	?	i
COc1ccc(/C=N/NC(=O)Cn2cnc3ccccc3c2=O)cc1	3.26µM*	-1.0%	3.5%	5.2%	-2.6%	i
Cc1cccc(-n2c(SCC(N)=O)nc3c(c2=O)C2(CCCC2)Cc2ccccc2-3)c1	3.26µM*	0.3%	?	?	0.2%	?
COc1ccc(-c2cn(Cc3cccc(OC)c3)nn2)cc1	10.3µM*!	11.2µM*!	12.5%	10.1%	12.6µM*!	?
C=CCN(c1ccc(F)cc1)S(=O)(=O)c1cc(C(=O)NC2CC2)ccc1Cl	?	20.6µM*	-6.3%	8.7%	20.6µM*	i
CCOc1ccc(-n2cc(C(=O)NCc3ccco3)c3cc(OC)c(OC)cc3c2=O)cc1	i	?	-3.7%	-3.5%	?	0.517µM*
O=c1c(-c2ccc(Cl)cc2)nc2cnc(N3CCOCC3)nc2n1C1CC1	.	11.5%	.	.	-3.5%	.
SMILES	KB-V1 cytotox	DT40 TDP1 no CPT	HT1080 IDH1KD tx	HT1080-NT tox	DT40 TDP1 CPT	KB-3-1 tox
COc1ccc(CCNC(=O)c2cc(S(=O)(=O)N3CCCC(C)C3)cn2C)cc1OC (configuration not stated)	i	?	.	.	?	i
O=C(NCC(c1ccco1)S(=O)(=O)c1cccs1)c1ccccc1 (configuration not stated)	i	?	.	.	?	i
O=C(c1ccccc1Cl)N1CCN(Cc2ccc3c(c2)OCO3)CC1	i	-15.0%	-10.1%	-5.8%	-13.3%	i
CC(=O)Nc1ccc(Oc2ccc(S(=O)(=O)N3CCCC3)cn2)cc1	i	-25.9%	-0.2%	0.8%	-0.5%	i
CNc1nc(-c2ccoc2)nc2ccccc12	.	-0.4%	.	.	1.3%	.
CCN(CC(=O)Nc1ccc2c(c1)OCCO2)C(=O)c1cc(=O)[nH]c2ccccc12	i	-18.9%	-10.8%	-11.3%	-1.9%	?
O=NN(CCCl)C(=O)NCC1=C[N+](=O)CC=C1	i	-15.7%	21.8%	14.4%	-0.4%	i
COc1ccc(C)cc1Nc1n[n+](-c2ccccc2)c(-c2ccc(SC)cc2)s1	?	14.6µM*	18.4µM*	?	18.4µM*	?
O=C(NCCN1CCCCC1)Nc1ccccc1Cl	i	12.0%	1.5%	-0.5%	-2.9%	i
Cc1noc(C)c1C(=O)N1CCC1(C)C(=O)NS(=O)(=O)c1ccc(Cl)cc1 (configuration not stated)	i	-6.5%	19.9%	1.2%	-1.4%	i
CC(C)CCNC(=O)C12CN(Cc3ccccc3)CC1C(c1ccc([N+](=O)[O-])cc1)=NO2 (configuration not stated)	i	?	-13.3%	-7.0%	?	?
CCc1ccc(Nc2cc(C)nc3ncnn23)cc1	?	0.1%	-9.6%	-0.6%	5.9%	?
O=C(c1ccc(Cl)cc1)C1CCN(C(=O)c2ccccc2)CC1	i	14.6µM*	-0.9%	-28.9%	?	i
O=C(NCc1ccc(F)cc1)c1ccc(S(=O)(=O)Nc2cccc(C(F)(F)F)c2)cc1	14.6µM*	?	-9.4%	-14.8%	?	?
Cc1ccc(CCNC(=O)CN2C(=O)COc3ccc(S(=O)(=O)N4CCCCCC4)cc32)cc1	.	16.4µM*	.	.	16.4µM*	.
CCOc1ccc(-c2nc(CSCC(=O)NC3CC3)c(C)o2)cc1	i	?	7.0%	2.2%	?	i
CCc1ccc(NC(=O)C(=O)NCC(c2cccnc2)N2CCOCC2)cc1 (configuration not stated)	i	?	.	.	?	i
C=CCn1c(SCN2C(=O)c3ccccc3C2=O)nc2ccc(Cl)cc2c1=O	16.4µM*	18.4µM*	0.3%	-1.4%	18.4µM*	?
CCc1ccc(NC(=O)c2ccc3c(c2)c(C)c(C)n3Cc2ccccc2)cc1	8.2µM*	5.17µM*	.	.	5.8µM*	?

Compound activity from PubChem.
